Source: paper PMC8384837, “Expanding the binding specificity for RNA recognition by a PUF domain”
Positions count from the first letter of the chain named.

Assays:
Experiment in all cases: yeast three-hybrid, YBZ-1, SC-Leu-His + 0.5 mM 3-AT, 4 days
Details in all cases: tags: N-Gal4 AD-HA kept; label: inside an RPR1-promoter hybrid RNA with tandem MS2 sites; ssRNA
[1] = target: PUM1 PUF domain R3-ARA (Homo sapiens, UniProt Q14671 828-1176, C935A;Q939A)
Procedure, shortened: (§1)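 Sequencing with Illumina followed PCR amplification of the repeat regions from transformants grown four days on SC-Leu (input) or SC-Leu-His + 0.5 mM 3-AT (selection). The transformants were strain YBZ-1 with a LexA–MS2 coat fusion and a HIS3 reporter, carrying Pumilio-1 PUF domain libraries and matching RNA elements. The interaction score is the log change in variant frequency from input to selection, computed in log2 with a pseudocount of 1 for absent variants.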

[2] = target: T1, PUM1 PUF domain R6-CYV (Homo sapiens, UniProt Q14671 828-1176, N1043C;Q1047V)
T1 sequence: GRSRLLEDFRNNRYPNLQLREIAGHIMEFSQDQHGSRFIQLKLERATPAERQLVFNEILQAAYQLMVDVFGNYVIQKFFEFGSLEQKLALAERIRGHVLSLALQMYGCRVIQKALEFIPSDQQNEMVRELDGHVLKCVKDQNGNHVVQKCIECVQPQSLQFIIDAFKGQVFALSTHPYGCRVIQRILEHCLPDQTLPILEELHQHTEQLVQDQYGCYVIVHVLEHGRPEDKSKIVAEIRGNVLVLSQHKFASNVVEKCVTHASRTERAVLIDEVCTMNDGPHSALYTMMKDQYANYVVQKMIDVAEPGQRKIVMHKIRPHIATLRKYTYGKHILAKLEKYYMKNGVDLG
Procedure, shortened: as §1

[3] = target: T2, PUM1 PUF domain R6-GHS (Homo sapiens, UniProt Q14671 828-1176, N1043G;Y1044H;Q1047S)
T2 sequence: T1 sequence with C216G, Y217H, V220S
Procedure, shortened: as §1

[4] = target: PUM1 PUF domain R5-KAS (Homo sapiens, UniProt Q14671 828-1176, C1007K;R1008A;Q1011S)
Procedure, shortened: as §1

[5] = target: PUM1 PUF domain R4-SNL (Homo sapiens, UniProt Q14671 828-1176, N971S;H972N;Q975L)
Procedure, shortened: as §1

[6] = target: PUM1 PUF domain R3-VYF (Homo sapiens, UniProt Q14671 828-1176, C935V;R936Y;Q939F)
Procedure, shortened: as §1

[7] = target: PUM1 PUF domain R1-QVK (Homo sapiens, UniProt Q14671 828-1176, S863Q;R864V;Q867K)
Procedure, shortened: as §1

“GGCUAGAACUAGUGGAUCCCCCGGCGCCCGGCGGCUCGAGCCCGGGUAAGUGUAAGUAGUCUGCAUGCCGCCGGGCGCCAUGCCUGCAGGUCGACUCUAGAAAACAUG” was tested, and the binding signal [1] was 1.03 log2 enrichment (interaction score).
“GGCUAGAACUAGUGGAUCCCCCGGCGCCCGGCGGCUCGAGCCCGGGUAAGUGUAAUUAGUCUGCAUGCCGCCGGGCGCCAUGCCUGCAGGUCGACUCUAGAAAACAUG” was tested, and the binding signal [1] was 0.92 log2 enrichment (interaction score).
“GGCUAGAACUAGUGGAUCCCCCGGCGCCCGGCGGCUCGAGCCCGGGUAAGUGAAAAUAGUCUGCAUGCCGCCGGGCGCCAUGCCUGCAGGUCGACUCUAGAAAACAUG” was tested, and the binding signal [2] was 3.61 log2 enrichment (interaction score) and the binding signal [3] was 2.5 log2 enrichment (interaction score).
For “GGCUAGAACUAGUGGAUCCCCCGGCGCCCGGCGGCUCGAGCCCGGGUAAGUGUCAAUAGUCUGCAUGCCGCCGGGCGCCAUGCCUGCAGGUCGACUCUAGAAAACAUG”, the binding signal [4] was 3.47 log2 enrichment (interaction score).
For “GGCUAGAACUAGUGGAUCCCCCGGCGCCCGGCGGCUCGAGCCCGGGUAAGUGUUAAUAGUCUGCAUGCCGCCGGGCGCCAUGCCUGCAGGUCGACUCUAGAAAACAUG”, the binding signal [4] was 5.33 log2 enrichment (interaction score).
For “GGCUAGAACUAGUGGAUCCCCCGGCGCCCGGCGGCUCGAGCCCGGGUAAGUGUAUAUAGUCUGCAUGCCGCCGGGCGCCAUGCCUGCAGGUCGACUCUAGAAAACAUG”, the binding signal [5] was 4.22 log2 enrichment (interaction score).
With “GGCUAGAACUAGUGGAUCCCCCGGCGCCCGGCGGCUCGAGCCCGGGUAAGUGUAAAUAGUCUGCAUGCCGCCGGGCGCCAUGCCUGCAGGUCGACUCUAGAAAACAUG” the binding signal [2] was 0.52 log2 enrichment (interaction score), the binding signal [5] was 2.52 log2 enrichment (interaction score) and the binding signal [6] was 5.15 log2 enrichment (interaction score). The binding signal [3] was 0.45 log2 enrichment (interaction score) and the binding signal [1] was 3.97 log2 enrichment (interaction score).
“GGCUAGAACUAGUGGAUCCCCCGGCGCCCGGCGGCUCGAGCCCGGGUAAGUGUAAAUCGUCUGCAUGCCGCCGGGCGCCAUGCCUGCAGGUCGACUCUAGAAAACAUG” was tested, and the binding signal [7] was 2.91 log2 enrichment (interaction score).
